Measured values: the supplement of paper PMC6555819

Experiments:
Assay in all cases: PBM binding z-score (relative to random genomic background probes); higher = stronger binding; sequences stand for … in GC…GCGATTGACAGCGTAGAATGAAGG
[1] = test system: RARb homodimer (NR concentration 270 nM)
How it was run: (§1)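 Ligand-free nuclear receptor dimers were applied to custom Agilent 4×180K protein-binding microarrays whose double-stranded probes carried direct-repeat seeds, single-nucleotide variants, half-site ablations and random human genomic background sequences in 34-nt variable regions. Incubation lasted 1 h. Binding z-scores were computed against the random background probes from regression-normalized fluorescence.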

[2] = test system: RARg:RXRa (NR concentration 270 nM, RXRa partner concentration 90 nM)
How it was run: as §1

[3] = test system: RARg homodimer (NR concentration 270 nM)
How it was run: as §1

[4] = test system: RXRa DBDmut IVT, anti-RXR (DBD mutation: RXRa K156A/R161A, NR concentration 90 nM)
How it was run: as §1

[5] = test system: RXRa homodimer (NR concentration 180 nM)
How it was run: as §1

[6] = test system: THRa:RXRa (NR concentration 90 nM, RXRa partner concentration 90 nM)
How it was run: as §1

[7] = test system: THRa homodimer (NR concentration 90 nM)
How it was run: as §1

[8] = test system: VDR:RXRa (NR concentration 270 nM, RXRa partner concentration 90 nM)
How it was run: as §1

[9] = test system: VDR homodimer (NR concentration 270 nM)
How it was run: as §1

| Sequence | PBM binding z-score [1] | PBM binding z-score [2] | PBM binding z-score [3] | PBM binding z-score [4] | PBM binding z-score [5] | PBM binding z-score [6] | PBM binding z-score [7] | PBM binding z-score [8] | PBM binding z-score [9] |
| --- | --- | --- | --- | --- | --- | --- | --- | --- | --- |
| TCTCTGAGGACACGAAGGTCAGAGCTTTCCAGAG | 3.87 | 3.32 | 3.9 | 1.21 | 1.92 | 4.11 | 4.02 | 2.6 | 1.71 |
| GCTAGCAGGCCATTTGGGTAACTCAATGACGGGC | -0.555 | -0.388 | -0.283 | -0.499 | -0.0687 | -0.0773 | -0.78 | -0.713 | -0.461 |
| CAAACTAGGTCACAGAGGTCAAAATCCGTGCGTA | 5.16 | 7.05 | 7.16 | 3.22 | 7.21 | 4.7 | 2.77 | 7.91 | 5.94 |
| CCTCCTGGGCCATTCAGAGGTCATTGATCATATG | 4.15 | 4.79 | 3.13 | 0.494 | 4 | 3.3 | 1.39 | 3.97 | 3.92 |
| TCTAGTTGGTCAAAGTTCACACACTCGAAATGCG | 4.37 | 4.88 | 4.04 | 2.68 | 4.73 | 2.62 | 1.04 | 4.44 | 4.58 |
| TCGAGTAGGTAAGTCGGGGCATTCAGCCAACATA | -0.0679 | -0.527 | -0.571 | 0.129 | -0.331 | 0.543 | -0.297 | 0.394 | -0.05 |
| TGTCAAAGTTCAAAGCTAACGTAAGTATCCACAC | 3.48 | 5.47 | 5.72 | 4.37 | 4.59 | 1.76 | -0.21 | 4.16 | 3.56 |
| CTCGAAAGTTCGGTTGAGGTGAGTATACGGATAA | 1.12 | 0.738 | 0.973 | 1.24 | 0.161 | 4.57 | 1.37 | 0.728 | 0.742 |
| CCTACTGGGCCATCAGGTCATTGAGATCAACGTT | 2.68 | 2.15 | 2.06 | 0.124 | 1.43 | 3.28 | 2.88 | 3.41 | 1.89 |
| CAAACTAGGTCACACAGGTCAAAGTCCGTGCGTA | 5.02 | 6.04 | 5.85 | 2.27 | 5.62 | 4.13 | 2.13 | 6.73 | 4.16 |
| AGAACGAGGGAACGCTGAGTTGATAGCAGAGTAG | -0.725 | -0.0293 | 0.175 | -0.477 | -0.0289 | -0.362 | -1.15 | -0.0908 | 0.248 |
| ACCGACAGGTGAGTGAAGGTAACTCAGCTGGACG | -0.286 | 0.0773 | 0.407 | -0.459 | 0.0984 | 1.56 | -0.918 | -0.484 | -1 |
| GCAGACAGGTGAAACGCATGTAACTCAGGGTGGC | -0.102 | 0.258 | 0.151 | -0.443 | 0.749 | 0.0674 | -0.704 | -0.601 | -0.736 |
| GTACCAAGGTGAATTGGTCGTTGATGAGTAGGCG | 0.471 | 0.331 | 0.444 | -0.385 | 0.215 | 1.17 | 0.25 | -0.409 | -0.534 |
| CCTGCTAGGGCATGGTCAGCTAATCTACAGTATG | 0.406 | 0.464 | 1.07 | -0.538 | -0.195 | -0.371 | -0.949 | -0.579 | -0.585 |
| ACAGACAGGTGATGAAGGTGACTCAGGCTATCAT | 1.34 | 0.646 | 0.55 | -0.283 | 0.581 | 1.01 | -0.00476 | 0.516 | -0.102 |
| CTACCGAGGTGAACAAGGTCGTTGATTACTATTC | 2.25 | 2.19 | 1.74 | 1.74 | 2.4 | 3.6 | 2.43 | 6.42 | 3.13 |
| ACTAGCAGGCCAAGGGTCACTCAAGATTAGTCCG | 3.86 | 4.17 | 3.74 | 0.678 | 3.93 | 2.65 | 0.199 | 2.61 | 1.29 |
| CCTAGTTGGTCAGGAGGTCGCACACCGGATATGA | 2.18 | 2.4 | 1.98 | -0.149 | 1.86 | 1.66 | 0.99 | 1.41 | 1.59 |
| ATATGTATGTTAAGGGTCATTCAGGTTGGTTCGC | 3.82 | 3.82 | 2.66 | 2.29 | 4.3 | 3.36 | 1.54 | 5.25 | 3.48 |
| CCTATTGGGCCACGAAAGGTCATTGATTCAGTGA | 4.4 | 4.95 | 4.66 | 0.751 | 5.29 | 4.08 | 0.834 | 4.16 | 2.26 |
| CGTCCAAGGTCAGAGAGGTCAGAGAATGCCGAGT | 5.37 | 6.29 | 7.09 | 3.52 | 6.16 | 4.53 | 2.72 | 7.59 | 5.54 |
| TGTCAAAGTTCAAAGGTAACGTTAGTATCCACAC | 4.11 | 6.39 | 6.13 | 4.32 | 7.81 | 3.18 | -0.0671 | 4.9 | 3.97 |
| ATCGAAAGGTCGACGAGGCGAGTATACACCGTTT | 2.61 | 4.06 | 3.74 | 1.28 | 4.22 | 2.48 | -0.128 | 3.79 | 0.605 |
| CGTCCAAGGTCAATGATAGGTCAGTGAAAGCATT | 4.99 | 7.81 | 7.06 | 3.55 | 6.04 | 4.03 | 2.44 | 5.02 | 2.61 |
| ATATGTGGGTTACATCCGGGTCATTCAGGCTATG | 2.79 | 3.53 | 1.94 | 1.08 | 3.17 | 3.75 | 3.01 | 4.41 | 3.65 |
